Data from ChEMBL document CHEMBL3433997, “St. Jude Leishmania screening dataset” (2016).

Experiments:
Format in all cases: functional
[1] = biological target: Solute carrier family 2, facilitated glucose transporter member 1 (Homo sapiens) (UniProt P11166); test: ST_JUDE_LEISH: Cytotoxicity at 2uM final concentration against transgenic Leishmania Mexicana promastigotes LmGLUT1 that are glucose transport deficient and complemented with the human glucose transporter GLUT1. Activity is measured by DNA content using SYBR green in vitro
Sequence of Solute carrier family 2, facilitated glucose transporter member 1 (Homo sapiens) (P11166 whole entry): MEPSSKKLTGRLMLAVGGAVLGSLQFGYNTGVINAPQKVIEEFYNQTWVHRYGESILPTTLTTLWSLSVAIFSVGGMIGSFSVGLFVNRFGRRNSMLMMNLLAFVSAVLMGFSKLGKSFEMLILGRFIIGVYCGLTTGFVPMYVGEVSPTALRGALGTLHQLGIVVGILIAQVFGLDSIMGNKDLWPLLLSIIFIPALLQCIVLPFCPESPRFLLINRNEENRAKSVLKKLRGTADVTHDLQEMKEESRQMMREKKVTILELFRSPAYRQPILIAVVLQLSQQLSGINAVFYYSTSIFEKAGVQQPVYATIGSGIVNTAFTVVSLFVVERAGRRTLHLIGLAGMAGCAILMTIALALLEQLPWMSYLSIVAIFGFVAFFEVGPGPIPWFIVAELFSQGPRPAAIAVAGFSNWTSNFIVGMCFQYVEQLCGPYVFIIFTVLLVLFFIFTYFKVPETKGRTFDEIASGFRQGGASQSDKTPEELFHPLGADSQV

[2] = biological target: Hexose transporter 1 (Plasmodium falciparum) (UniProt O97467); test: ST_JUDE_LEISH: Cytotoxicity at 2uM final concentration against transgenic Leishmania Mexicana promastigotes LmPfHT that are glucose transport deficient and complemented with the Plasmodium falciparum hexose transporter. Activity is measured by DNA content using SYBR green in vitro
[3] = biological target: Glucose transporter (Leishmania mexicana) (UniProt O61059); test: ST_JUDE_LEISH: Cytotoxicity at 2uM final concentration against transgenic Leishmania Mexicana promastigotes LmGT2 that are glucose transport deficient and complemented with the L. Mexicana glucose transporter 2. Activity is measured by DNA content using SYBR green in vitro

| SMILES | inhibition [1] [%] | inhibition [2] [%] | inhibition [3] [%] |
| --- | --- | --- | --- |
| N#CCSc1nnc(-c2ccccc2)c2ccccc12 | 2.6 | 9.44 | -0.1 |
| c1cc(CN2CCN(c3ccncc3)CC2)cc(-c2ccc(-c3nc4ccccc4[nH]3)s2)c1 | 3.45 | 2.53 | 2.03 |
| N=C(N)Nc1nc(-c2ccc(NC(=N)N3CCC[C@H]3CN3CCCC3)cc2)cs1 | -0.01 | -0.2 | -0.7 |
| COc1cccc(C(O)CNc2ccnc(Nc3cccc(-c4csc(C)n4)c3)n2)c1 (centres undefined) | 1.26 | -0.04 | 1.05 |
| C[C@@H](CNc1ccnc(Nc2ccc3[nH]c(=O)[nH]c3c2)n1)c1ccccc1 | -3.02 | -0.02 | -0.41 |
| Cc1cccc(NC(=S)NC2CCN(CCCCCNC(=O)/C=C/c3ccc(Cl)c(Cl)c3)CC2)c1 | 0.27 | 1.13 | 0.99 |
| COc1cc(-c2cnc(N)c(-c3nc4ccccc4[nH]3)c2)cc(OC)c1OC | 5.26 | 9.19 | 1.47 |
| CC(CCNc1c2ccccc2nc2ccccc12)N1CCN(C)CC1 (centres undefined) | 30.8 | 29.1 | 20.8 |
| O=C(/C=C/c1ccc(Cl)c(Cl)c1)NCCCCCN1CCCN(C(=O)Nc2cc(Cl)cc(Cl)c2)CC1 | 3.31 | 3.85 | 6.4 |
| CC1(C)Cc2c(oc3ncn(CCn4cnc5oc6c(c5c4=N)CC(C)(C)SC6)c(=N)c23)CS1 | -0.76 | 0.58 | -0.4 |
| CCCC(C)NC(=O)[C@H](CC1CCCCC1)NC(=O)c1ccc(O)c(-c2ccc(OC)cc2)c1 (some centres undefined) | 2.7 | 0.19 | 2.85 |
| O=C(/C=C/c1ccc(Cl)c(Cl)c1)NCCCCCN1CCC(NC(=O)Nc2ccc(Cl)c(Cl)c2)CC1 | 1.02 | -0.03 | 0.09 |
| COc1c(C2CCN(CCCCNC(=O)c3cc(-c4ccc(C#N)cc4)n[nH]3)CC2)ccc2c1CCCC2 | -0.72 | 0.62 | 1.75 |
| COc1ccc(Cl)cc1C(=O)Nc1ccc(-c2nc3ccccc3[nH]2)cc1 | 4.93 | 3.29 | 1.35 |
| COc1ccc2ncc(Cl)c([C@H](O)CN3CCC(NCc4cc5c(cn4)OCCO5)CC3)c2c1 | 11 | 7.96 | 6.66 |
| COc1ccc(-c2cccc(NC(=O)c3ccc(Cl)cc3)c2)cc1CN1CCCN(C)CC1 | 7.89 | 8.76 | 7.23 |
| CC1(C)[C@H]2CC[C@@H](CNc3nc(NCCc4c[nH]cn4)nc(Nc4ccc(Oc5ccccc5)cc4)n3)[C@@H]1C2 | 1.23 | -1.54 | -1.61 |
| Cc1cc(NCCCCCCNc2cc(C)nc3c(C)cccc23)c2cccc(C)c2n1 | 3.76 | 7.91 | 0.85 |
| CCNC(C)(C)CN(Cc1ccc(-c2ccc(C(F)(F)F)cc2)cc1)C(=O)Cn1c(CCc2cccc(F)c2F)nc(=O)c2ccccc21 | 3.91 | 3.3 | 2.34 |

| SMILES | inhibition [1] [%] | inhibition [2] [%] | inhibition [3] [%] |
| --- | --- | --- | --- |
| Fc1ccccc1-c1cc(Nc2ccncc2)nc(-c2cccnc2)n1 | 0.54 | 1.28 | -6.71 |
| Cc1cccc2nc(-c3cccc(-c4ccc(NC(=O)c5ccc(=O)[nH]n5)cc4)c3)[nH]c12 | 3.76 | 3.2 | 1.44 |
| CC(C)CC1(C(=O)OC(C)(C)C)CC(C(=O)OC(C)(C)C)C(c2cccs2)N1C(=O)c1ccc(C(C)(C)C)cc1 (centres undefined) | 3.89 | 3.12 | 2.67 |
| O=C(Nc1ccc(Cl)cc1)Nc1nc2cc([N+](=O)[O-])ccc2[nH]1 | 0.18 | 0.01 | 0.02 |
| CN(C)CCOc1ccc(-c2cc(-c3ccc(Cl)c(O)c3)c(-c3ccncc3)[nH]2)cc1 | -0.18 | -0.32 | 0.48 |
| O=C(NC1CCCC1)c1cc2c(=O)n3ccccc3nc2[nH]/c1=N/CCc1ccccc1 | 11.5 | 8.49 | 5.94 |
| Cc1cccc2nc(-c3cccc(-c4cccc(NC(=O)Nc5ccccc5)c4)c3)[nH]c12 | 3.85 | 3.36 | 3.26 |
| Clc1cccc(-c2nc(Nc3ccnc(-c4ccc(CN5CCOCC5)cc4)c3)c3ccccc3n2)c1 | 4.42 | 3.91 | 3.58 |
| Fc1cccc(COc2ccc(Nc3ncnc4cc(/C=C/[C@@H]5CCCN5)sc34)cc2Cl)c1 | 5.81 | 0.95 | 1.52 |
| Nc1nccc2ccc(OC3CCCCC3)cc12 | 0.26 | 1.26 | 1.91 |
| COc1cc(NC(=O)C(c2ccc(Cl)cc2)C(C)C)cc(OC)c1OC (centres undefined) | 2.52 | 1.79 | 5.89 |
| Cc1cc(NC(=O)CCCN2CCN(c3cccc(Cl)c3Cl)CC2)ccc1N1CCN(C(C)C)CC1 | 9.52 | 5.3 | 4.97 |
| Cc1cccc2nc(-c3cccc(-c4cccc(NC(=O)c5ccc(C(N)=O)cc5)c4)c3)[nH]c12 | 0.33 | 1.11 | 1.3 |
| CS(=O)(=O)Nc1cccc(-c2cnc3[nH]cc(-c4ccc(C(=O)O)c(F)c4)c3c2)c1 | -2.02 | -1.06 | 1.09 |
| O=C(NCCCCN1CCC(c2nc3ccccc3s2)CC1)c1cc2ccccc2[nH]1 | 3.02 | 0.13 | -1.01 |
| Cc1ccc2nc(C)cc(Nc3ccccc3O)c2c1 | -0.76 | -1.41 | -1.03 |
| O=C(Nc1ccc([N+](=O)[O-])cc1Br)c1cc2ccccc2nc1Cl | 8.95 | 8.73 | 7.12 |
| Cc1cc(N[C@@H](CC(C)C)C(=O)NCCc2ccccc2)nc(Nc2ccccc2)n1 | 4.26 | 5.37 | 2.63 |
| Cc1cc(C)cc(NC(=S)NCCCCN2CCN(c3cccc(Cl)c3)CC2)c1 | -0.5 | -1.31 | -4.65 |
